Measured values published in PubChem BioAssay (NCATS).
Results filed as inconclusive are left out. A call without a number means that no potency is given here. Active and inactive are the calls of the source. Calls follow the shape of the dose curve; as a rule, active = well fitted inhibition curve with a large enough effect; inconclusive = small, poorly fitted or top-dose-only effect; inactive = flat fitted curve, though single readings scatter.

The molecules below were run on TAB109 (assay: qHTS profiling for inhibitors of Plasmodium falciparum proliferation (AID 504749; also: nearly all actives have a fitted effect of over 60% in size)). Details: P. falciparum in erythrocytes, SYBR Green DNA, 72 h; series mostly up to 28.7 µM.
Outline: (§1)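 Quantitative HTS: compounds pinned into medium, infected erythrocytes added (0.3% parasitemia, 2.5% hematocrit), 72 h culture at 37 C under 5% CO2. Saponin/Triton lysis with SYBR Green I, overnight RT, then fluorescence read.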
Potency is read from the fitted curve at half-maximal effect.

Row | SMILES | Potency
1 | COc1ccc2[nH]cc(CCNC(C)=O)c2c1 | inactive
2 | Clc1ccc2nsnc2c1NC1=NCCN1 | inactive
3 | NC(=O)OCC(COC(N)=O)c1ccccc1 | inactive
4 | Cc1cnc(C(=O)NCCc2ccc(S(=O)(=O)NC(=O)NC3CCCCC3)cc2)cn1 | inactive
5 | CC(C)(Oc1ccc(C2CC2(Cl)Cl)cc1)C(=O)O (stereo unspecified) | inactive
6 | CN(C)c1nc(N(C)C)nc(N(C)C)n1 | inactive
7 | CC(=O)OCC(CCn1cnc2cnc(N)nc21)COC(C)=O | inactive
8 | N[C@@H](Cc1c[nH]c2ccc(O)cc12)C(=O)O | inactive
9 | CC[N+](CC)(CC)CCOc1cccc(OCC[N+](CC)(CC)CC)c1OCC[N+](CC)(CC)CC | inactive
10 | NCCCCCC(=O)O | inactive
11 | O=C1N(c2ccccc2)c2ccccc2C1(Cc1ccncc1)Cc1ccncc1 | inactive
12 | Cc1cc(C(C)(C)C)c(O)c(C)c1CC1=NCCN1 | inactive
13 | Nc1nc2c(ncn2COC(CO)CO)c(=O)[nH]1 | inactive
14 | CN(C)C(=N)N=C(N)N | inactive
15 | NC(=O)NO | inactive
16 | NC12CC3CC(CC(C3)C1)C2 | inactive
17 | CC(C)(C)C(=O)Oc1ccc(S(=O)(=O)Nc2ccccc2C(=O)NCC(=O)O)cc1 | inactive
18 | NCCS(=O)(=O)O | inactive
19 | CCCNCC(O)COc1ccccc1C(=O)CCc1ccccc1 (stereo unspecified) | 794 nM (active)
20 | O=C(c1ccc(F)cc1)C1CCN(CCn2c(=O)[nH]c3ccccc3c2=O)CC1 | inactive
21 | Cn1cnc2c1c(=O)[nH]c(=O)n2C | inactive
22 | C[C@](N)(Cc1ccc(O)c(O)c1)C(=O)O | inactive
23 | NCCc1cnc[nH]1 | inactive

What follows are molecules tested on TAB113 in the same assay as above. Details: P. falciparum in erythrocytes, SYBR Green DNA, 72 h; series mostly up to 28.7 µM.
Outline: as §1

Row | SMILES | Potency
24 | COc1ccc2[nH]cc(CCNC(C)=O)c2c1 | inactive
25 | Clc1ccc2nsnc2c1NC1=NCCN1 | inactive
26 | NC(=O)OCC(COC(N)=O)c1ccccc1 | inactive
27 | Cc1cnc(C(=O)NCCc2ccc(S(=O)(=O)NC(=O)NC3CCCCC3)cc2)cn1 | inactive
28 | CC(C)(Oc1ccc(C2CC2(Cl)Cl)cc1)C(=O)O (stereo unspecified) | inactive
29 | CN(C)c1nc(N(C)C)nc(N(C)C)n1 | inactive
30 | CC(=O)OCC(CCn1cnc2cnc(N)nc21)COC(C)=O | inactive
31 | N[C@@H](Cc1c[nH]c2ccc(O)cc12)C(=O)O | inactive
32 | CC[N+](CC)(CC)CCOc1cccc(OCC[N+](CC)(CC)CC)c1OCC[N+](CC)(CC)CC | inactive
33 | NCCCCCC(=O)O | inactive
34 | O=C1N(c2ccccc2)c2ccccc2C1(Cc1ccncc1)Cc1ccncc1 | inactive
35 | Cc1cc(C(C)(C)C)c(O)c(C)c1CC1=NCCN1 | inactive
36 | Nc1nc2c(ncn2COC(CO)CO)c(=O)[nH]1 | inactive
37 | CN(C)C(=N)N=C(N)N | inactive
38 | NC(=O)NO | inactive
39 | NC12CC3CC(CC(C3)C1)C2 | inactive
40 | CC(C)(C)C(=O)Oc1ccc(S(=O)(=O)Nc2ccccc2C(=O)NCC(=O)O)cc1 | inactive
41 | NCCS(=O)(=O)O | inactive
42 | CCCNCC(O)COc1ccccc1C(=O)CCc1ccccc1 (stereo unspecified) | 794 nM (active)
43 | O=C(c1ccc(F)cc1)C1CCN(CCn2c(=O)[nH]c3ccccc3c2=O)CC1 | inactive
44 | Cn1cnc2c1c(=O)[nH]c(=O)n2C | inactive
45 | C[C@](N)(Cc1ccc(O)c(O)c1)C(=O)O | inactive
46 | NCCc1cnc[nH]1 | inactive
